Laboratory results from PubChem BioAssay AID1030 (National Center for Advancing Translational Sciences (NCATS), 2008).
The whole screen tested about 220,000 compounds, of which about 16,000 (7.3%) were called active. Roughly 25% stayed inconclusive and do not appear here. Calls follow the shape of the dose curve; as a rule, active = well fitted inhibition curve with a large enough effect (not every such curve was filed as active); inconclusive = small, poorly fitted or top-dose-only effect, or another doubt; inactive = no such curve, though single readings can be large or run the other way. The sample as a whole holds a higher share of actives than the screen did.

Target: Aldehyde dehydrogenase 1A1 (Homo sapiens) (UniProt P00352)
Sequence (P00352 whole entry, looked up): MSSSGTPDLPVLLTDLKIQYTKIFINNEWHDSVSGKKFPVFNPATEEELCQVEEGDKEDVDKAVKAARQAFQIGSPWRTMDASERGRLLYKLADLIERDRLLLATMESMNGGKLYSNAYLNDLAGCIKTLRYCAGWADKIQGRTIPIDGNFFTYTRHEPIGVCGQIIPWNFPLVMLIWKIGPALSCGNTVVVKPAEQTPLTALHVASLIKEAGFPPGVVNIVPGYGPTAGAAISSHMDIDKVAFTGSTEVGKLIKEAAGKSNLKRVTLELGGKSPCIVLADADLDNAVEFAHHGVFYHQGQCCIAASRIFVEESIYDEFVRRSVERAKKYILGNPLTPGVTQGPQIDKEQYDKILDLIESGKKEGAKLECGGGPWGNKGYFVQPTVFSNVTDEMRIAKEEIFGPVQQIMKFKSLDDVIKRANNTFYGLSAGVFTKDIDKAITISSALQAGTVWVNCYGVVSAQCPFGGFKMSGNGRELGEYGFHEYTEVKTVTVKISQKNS
Test: qHTS Assay for Inhibitors of Aldehyde Dehydrogenase 1 (ALDH1A1);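 as to activity, negative = inhibition: plate controls were no enzyme wells and a reference inhibitor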
Settings: Purified ALDH1A1, NADH fluorescence, propionaldehyde substrate; series mostly up to 75.3 µM; activity, negative = inhibition: at the top concentration
Potency is read from the fitted curve at half-maximal effect.

Row | SMILES | activity, negative = inhibition | Potency
1 | C=CCN(CC=C)S(=O)(=O)c1ccc(C(=O)Nc2nc3c(s2)CCc2ccccc2-3)cc1 | 2.39% (inactive) | –
2 | COC(=O)/C(NC(C)=O)=C(\C)c1ccc(Cl)cc1 | 5.6% (inactive) | –
3 | COc1ccc2c(c1)C(c1cccs1)=NNC(c1cccnc1)=N2 | -17.1% (inactive) | –
4 | CC(C)C(=O)NCc1cc(-c2ccc(Cl)cc2)no1 | 14.5% (inactive) | –
5 | COc1ccc(CCNC(=O)COC(=O)/C=C/c2cccs2)cc1OC | 4.49% (inactive) | –
6 | COc1ccc(-n2cnnc2SCC(=O)Nc2cccc([N+](=O)[O-])c2)cc1 | 5.76% (inactive) | –
7 | Cc1c(O)c(Br)c(C)c(O)c1Br (tested in a mixture with another compound) | – | 1.12 µM (active)
8 | COc1cccc(Oc2ccc(N)cc2)c1 | -8.54% (inactive) | –
9 | O=S(=O)(NCCNS(=O)(=O)c1ccccc1)c1ccccc1 | -5.94% (inactive) | –
10 | O=C1OCC2=C1C(c1ccccc1)CC(=O)N2c1cccc(F)c1 (stereo unspecified) | 2.06% (inactive) | –
11 | O=C(Nc1ccc(Cl)cc1)Nc1ccc(Oc2cccnc2)nc1 | -9.71% (inactive) | –
12 | CN(C)NC(=O)c1csnc1-c1c(Cl)cccc1Cl | 7.95% (inactive) | –
13 | COCC(C)NC(=O)CSc1nc2nn(-c3ccccc3)c(=O)c-2c2n1CCCCC2 (stereo unspecified) | -4.5% (inactive) | –
14 | O=C(Cn1nnc(-c2ccccc2)n1)NCc1ccc2c(c1)OCO2 | 0.62% (inactive) | –
15 | O=C(Nc1ccc(Cl)cc1)c1ccsn1 | 5.63% (inactive) | –
16 | CC(C)Oc1ccc(Cc2n[nH]c(=S)n2Cc2ccccc2)cc1Cl | -16.6% (inactive) | –
17 | COc1ccccc1N(C)S(=O)(=O)c1ccc(Cl)c(C(=O)N2CCC(C(N)=O)CC2)c1 | 3.35% (inactive) | –
18 | N=c1c2c3c(sc2ncn1N)CCCC3 | 9.22% (inactive) | –
19 | Cc1oc2cc([N+](=O)[O-])c(O)c([N+](=O)[O-])c2c1C(=O)c1ccc(Br)cc1 | -15.7% (inactive) | –
20 | O=C(COC(=O)c1ccc(O)cc1)Nc1nccs1 | -0.667% (inactive) | –
21 | CC(=O)Nc1ccc(S(=O)(=O)Nc2ccc(N3CCOCC3)c(F)c2)cc1 | -1.53% (inactive) | –
22 | O=C(CCn1c(SCC(=O)c2ccccc2)nc2ccccc2c1=O)NCc1ccc(F)cc1 | – | inactive
23 | CCCOC(=O)c1ccc(N2C(=O)c3ccccc3C2=O)cc1 | 1.75% (inactive) | –
24 | Cn1nc(C(F)(F)F)c2cc(C(=O)N3CCOCC3)sc21 | 5.73% (inactive) | –
25 | Nc1cc(=O)nc(SCc2ccccc2)n1Cc1ccco1 | 12.6% (inactive) | –
26 | Cc1ccc(C(=O)OC2CCCN(C)C2)cc1 (stereo unspecified) | 7.18% (inactive) | –

Row | SMILES | activity, negative = inhibition | Potency
27 | Cc1nc([N+](=O)[O-])cn1CC(=O)Nc1ccc2c(c1)OCO2 | 11.1% (inactive) | –
28 | OCC1(Cc2ccccc2C(F)(F)F)CCN(Cc2cccc3cnccc23)CC1 | -3.56% (inactive) | –
29 | O=C(NCc1ccco1)c1sc2cccc(F)c2c1Cl | – | 28.2 µM (active)
30 | CCCCNC(=O)CSc1nc2ccc(NC(=O)CSc3nnc(COc4ccccc4C)n3C)cc2s1 | – | 3.55 µM (active)
31 | CCOC(=O)c1ccc(N2C(=O)CC(N(C)Cc3ccccc3)C2=O)cc1 (stereo unspecified) | – | 11.2 µM (active)
32 | CC(C)C(=O)Nc1ccc(C(=O)NNC(=O)c2cccs2)cc1 | 4.21% (inactive) | –
33 | CC(CC(=O)O)CC(=O)NNC(=O)c1cccc(Br)c1 (stereo unspecified) | 14.8% (inactive) | –
34 | S=c1[nH]nc(-c2ccccc2)n1/N=C/c1c[nH]c2ccccc12 | -1.77% (inactive) | –
35 | CCN1CCN(C(=O)c2ccc(CN(c3ccc(C)c(C)c3)S(C)(=O)=O)cc2)CC1 | -0.172% (inactive) | –
36 | NC(=O)COC(=O)c1cc(S(=O)(=O)N2CCN(c3ccccc3)CC2)ccc1Cl | 2.01% (inactive) | –
37 | Cc1nnsc1C(=O)NCc1c(F)cccc1Cl | 9.4% (inactive) | –
38 | CCOC(=O)C1CCN(c2ccc(C(=O)O)cc2[N+](=O)[O-])CC1 | 2.01% (inactive) | –
39 | COc1ccc(-c2ccc(OC(=O)NC3CCS(=O)(=O)C3)cc2)cc1 (stereo unspecified) | 8.45% (inactive) | –
40 | Cc1cc(C)c(C(N)=O)c(Cl)n1 | 3.59% (inactive) | –
41 | CC(NC(=O)Nc1ccc2c(c1)OCO2)c1ccncc1 (stereo unspecified) | 4.87% (inactive) | –
42 | Cc1ccccc1CN(c1ccc(C(=O)NCC2CCCO2)cc1)S(C)(=O)=O (stereo unspecified) | 10.6% (inactive) | –
43 | COc1ccc(-c2ccc(CCC(=O)O)n2NC(=O)c2ccc(C(C)(C)C)cc2)cc1 | – | 2.24 µM (active)
44 | Cc1cc(NC(=O)COn2nnc3ccccc32)no1 | 1.05% (inactive) | –
45 | C/C(=N\NC(=S)NC1CCCCC1)c1ccc(C)o1 | – | 12.6 µM (active)
46 | Cc1cccc(NC(=O)CSc2nnc(-c3ccco3)o2)c1 | -0.84% (inactive) | –
47 | Cc1cc2oc(=O)cc(-c3ccccc3)c2c(C)c1/C=C/c1ccc(F)cc1 | 1.81% (inactive) | –
48 | COc1cccc(C(=O)Nc2nc3ccc(S(C)(=O)=O)cc3s2)c1 | -1.22% (inactive) | –
49 | Cc1ccccc1-n1nnnc1SCCCC(=O)c1ccc(F)cc1 | – | 0.0794 µM (active)
50 | CS(=O)(=O)N(Cc1ccccc1Cl)c1ccc(C(=O)NCc2cccnc2)cc1 | -5.16% (inactive) | –
51 | C/C(=N\NC(=O)c1cccnc1)c1ccc(-c2ccccc2)cc1 | 17.9% (inactive) | –
52 | CCc1ccccc1NC(=O)CN(c1ccc(OC)cc1OC)S(=O)(=O)c1ccccc1[N+](=O)[O-] | -5.19% (inactive) | –

Row | SMILES | activity, negative = inhibition | Potency
53 | Cn1nccc1NC(=O)CC(CC(=O)O)c1ccccc1 (stereo unspecified) | 5.23% (inactive) | –
54 | Cc1cc(C)nc(Nc2ncn[nH]2)n1 | -14.3% (inactive) | –
55 | CN(C)S(=O)(=O)c1ccc(NC(=O)COC(=O)c2n[nH]c3ccccc23)cc1 | -4.11% (inactive) | –
56 | COc1ccc(CCNC(=O)CSc2nnc3ccc(-c4ccncc4)nn23)cc1 | 7.74% (inactive) | –
57 | Cc1cccc(NS(=O)(=O)c2ccc(C)c(C(N)=O)c2)c1 | -7.93% (inactive) | –
58 | COc1ccc(CN(C(=O)c2cccs2)c2nccs2)cc1OC | 2.43% (inactive) | –
59 | N#Cc1c(/N=C/N2CCCC2)oc(-c2ccccc2)c1-c1ccccc1 | – | 7.94 µM (active)
60 | Cc1cccc(OCC(=O)NC(=S)Nc2ccccc2N2CCOCC2)c1 | -11.4% (inactive) | –
61 | O=C(Nc1ccon1)c1sc2ccccc2c1Cl | -0.693% (inactive) | –
62 | NC(=O)C1=C[C@H](c2csc3ccccc23)C[C@H](OCc2ccc(CO)cc2)O1 | – | 8.91 µM (active)
63 | O=C(c1ccco1)N1CCN(c2cccc(Cl)c2)CC1 | -4.35% (inactive) | –
64 | CC(=O)OC1C([N+]2(C)CCCCC2)C[C@H]2C3CC[C@H]4C[C@H](OC(C)=O)C([N+]5(C)CCCCC5)CC4(C)C3CCC12C (stereo partly specified) | -0.578% (inactive) | –
65 | Cn1nnnc1SCC(=O)Nc1nc2ccccc2s1 | -8.43% (inactive) | –
66 | N#CC1=C(SCc2ccccc2)NC(=O)C(C#N)C12CCCC2 (stereo unspecified) | – | 3.98 µM (active)
67 | Cc1cc(/C=C(/C#N)C(=O)Nc2ccc(Cl)cc2)c(C)n1-c1cccnc1 | -1.65% (inactive) | –
68 | CCOC(=O)c1sc(NC(=O)CCN2CCOCC2)c(C(=O)OCC)c1C | – | 17.8 µM (active)
69 | CSc1nc(O)c(Cc2ccccc2)c(=O)[nH]1 | -0.847% (inactive) | –
70 | Cc1cccc(OCC(=O)Nc2ccccc2F)c1 | -11% (inactive) | –
71 | COc1ccc(CCN(C)CCN2C(=O)c3ccccc3C2=O)cc1OC | 0.416% (inactive) | –
72 | O=C(Oc1ccccc1C(=S)N1CCCCC1)c1cc([N+](=O)[O-])cc([N+](=O)[O-])c1 | – | 8.91 µM (active)
73 | COc1ccc2[nH]cc(CCNc3nc(-c4cccc(NS(C)(=O)=O)c4)nc4ccccc34)c2c1 | -0.602% (inactive) | –
74 | O=C(c1snnc1-c1ccccc1)N1CCOCC1 | 2.9% (inactive) | –
75 | CC(=O)Oc1ccccc1C1=NN(C(C)=O)C(c2ccccc2)C1 (stereo unspecified) | -3.23% (inactive) | –
76 | CN(C)c1ccc(-n2cccc2/C=C2/SC(=Nc3ccc(F)cc3)NC2=O)cc1 | -0.0028% (inactive) | –
77 | Cc1ccc(-n2c(C)cc(/C=N/Nc3ccc([N+](=O)[O-])cn3)c2C)c(C)c1 | – | 3.55 µM (active)
78 | Brc1cc(/C=N/n2cnnc2)oc1Br | 9.74% (inactive) | –

Row | SMILES | activity, negative = inhibition | Potency
79 | O=C(/C=C/c1ccccc1Cl)Nc1ccc(S(=O)(=O)Nc2ncccn2)cc1 | -3.57% (inactive) | –
80 | CC(=O)Nc1ccc(NC(=S)NC(=O)c2ccc([N+](=O)[O-])c(C)c2)cc1 | 3.84% (inactive) | –
81 | CS(=O)(=O)N(CC(=O)NC1CCCC1)Cc1ccc(F)cc1 | 2.61% (inactive) | –
82 | N#Cc1ccc(COC(=O)Cn2nnc(-c3ccccc3)n2)cc1 | -12.2% (inactive) | –
83 | O=C(c1ccco1)N1CCN(C(=O)C2CC(c3ccc(Cl)c(Cl)c3)=NO2)CC1 (stereo unspecified) | -9.91% (inactive) | –
84 | Cc1c(C(=O)NCc2ccccc2)cnn1-c1ccccc1 | -13.2% (inactive) | –
85 | CCOC(=O)c1cc2c(=O)[nH]c(C(Cl)(Cl)Cl)nc2o1 | 9.51% (inactive) | –
86 | O=C(CSc1nc(-c2ccco2)cc(C(F)(F)F)n1)NCc1cccs1 | -0.0855% (inactive) | –
87 | O=C(CC(NC(=O)c1ccccc1)c1ccccc1)Nc1ccc(F)c(F)c1 (stereo unspecified) | 3.66% (inactive) | –
88 | O=C(Cc1ccccc1)NNS(=O)(=O)c1ccc([N+](=O)[O-])cc1 | 15.8% (inactive) | –
89 | COc1cc(SC)ccc1C(=O)Nc1cc(C)ccn1 | – | 22.4 µM (active)
90 | CC(Sc1nc2c([nH]c3ccccc32)c(=O)n1C)c1ccccc1 (stereo unspecified) | -5.21% (inactive) | –
91 | O=C1NC(=Nc2ccc(Cl)cc2)SC1Cc1cccc(Cl)c1Cl (stereo unspecified) | 17.6% (inactive) | –
92 | CCC(C)(C)C1CCC(=NNC(=O)c2ccc(Br)o2)CC1 (stereo unspecified) | -10.7% (inactive) | –
93 | CCOC(=O)C1=C(C)NC(C)=C(C(=O)OCC)C1c1ccccn1 | -5.2% (inactive) | –
94 | CCOC(=O)c1sc(NC(=O)CSc2nc(C)cc(C(F)(F)F)n2)c(C#N)c1C | – | 2.24 µM (active)
95 | CCn1c(CNS(=O)(=O)c2ccc(Cl)cc2)n[nH]c1=S | -6.02% (inactive) | –
96 | CC(=O)N1CCN(S(=O)(=O)c2ccc(C)c([N+](=O)[O-])c2)C1C(C)C (stereo unspecified) | -3.06% (inactive) | –
97 | Cc1nonc1NC(=O)CSc1nc2ccccc2cc1C#N | 4.78% (inactive) | –
98 | S=c1[nH]nc(CSCc2ccc(Cl)cc2Cl)n1-c1ccccc1 | – | 3.55 µM (active)
99 | Cc1cccc(C(=O)Nc2ccc3c(c2)C(=O)N(CC(C)C)C3=O)c1 | – | 2.82 µM (active)
100 | Cc1nn(C)c(Oc2ccccc2)c1[N+](=O)[O-] | 3.36% (inactive) | –
101 | CCOc1cc(/C=C2/N=C(c3ccc(C(C)(C)C)cc3)OC2=O)cc(Cl)c1OS(C)(=O)=O | – | 22.4 µM (active)
